Data taken from ChEMBL document CHEMBL3988442, “University of Dundee, Small-Polar-MMV Screening Library” (2021).
For some of these results: Results with a measured potency or affinity are listed apart.

Columns and labels:
Parameters in all cases: scale not given: direction of the effect not stated beside the values
[1] = biological target: Protein translocase subunit SecA (Escherichia coli (strain K12)) (UniProt P10408); assay: Assay to Identify E. coli SecA ATPase Inhibitors; assay type: functional; conditions: 30 µM
Protein translocase subunit SecA (Escherichia coli (strain K12)), sequence (P10408 whole entry): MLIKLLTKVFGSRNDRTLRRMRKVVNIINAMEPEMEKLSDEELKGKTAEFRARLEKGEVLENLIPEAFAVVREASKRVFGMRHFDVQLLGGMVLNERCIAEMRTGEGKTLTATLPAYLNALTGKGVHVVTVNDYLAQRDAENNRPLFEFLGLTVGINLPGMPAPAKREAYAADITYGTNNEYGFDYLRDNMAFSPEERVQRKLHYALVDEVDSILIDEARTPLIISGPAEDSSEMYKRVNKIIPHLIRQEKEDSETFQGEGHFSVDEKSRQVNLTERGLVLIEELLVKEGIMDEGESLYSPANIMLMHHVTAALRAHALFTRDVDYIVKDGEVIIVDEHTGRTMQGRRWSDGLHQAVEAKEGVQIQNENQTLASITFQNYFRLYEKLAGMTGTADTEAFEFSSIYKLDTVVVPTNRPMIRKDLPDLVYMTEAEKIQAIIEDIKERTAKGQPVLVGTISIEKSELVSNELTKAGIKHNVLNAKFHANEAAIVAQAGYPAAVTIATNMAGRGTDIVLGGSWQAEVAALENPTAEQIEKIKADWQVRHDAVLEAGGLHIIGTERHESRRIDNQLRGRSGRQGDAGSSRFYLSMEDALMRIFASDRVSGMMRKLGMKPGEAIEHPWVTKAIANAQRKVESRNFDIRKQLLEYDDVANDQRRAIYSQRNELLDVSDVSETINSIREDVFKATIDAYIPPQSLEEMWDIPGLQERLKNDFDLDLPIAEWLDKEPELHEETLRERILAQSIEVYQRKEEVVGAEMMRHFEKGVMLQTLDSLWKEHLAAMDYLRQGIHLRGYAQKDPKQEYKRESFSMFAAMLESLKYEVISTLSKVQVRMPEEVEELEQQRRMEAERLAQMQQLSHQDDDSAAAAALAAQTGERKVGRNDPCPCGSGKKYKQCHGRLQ

[2] = biological target: T1, Ubiquitin-activating enzyme e1, putative (Leishmania donovani (strain BPK282A1)) (UniProt E9BSI1); assay: Leishmania donovani Ubiquitin Activating Enzyme (LdE1); assay type: functional; conditions: 30 µM
T1 sequence (whole entry): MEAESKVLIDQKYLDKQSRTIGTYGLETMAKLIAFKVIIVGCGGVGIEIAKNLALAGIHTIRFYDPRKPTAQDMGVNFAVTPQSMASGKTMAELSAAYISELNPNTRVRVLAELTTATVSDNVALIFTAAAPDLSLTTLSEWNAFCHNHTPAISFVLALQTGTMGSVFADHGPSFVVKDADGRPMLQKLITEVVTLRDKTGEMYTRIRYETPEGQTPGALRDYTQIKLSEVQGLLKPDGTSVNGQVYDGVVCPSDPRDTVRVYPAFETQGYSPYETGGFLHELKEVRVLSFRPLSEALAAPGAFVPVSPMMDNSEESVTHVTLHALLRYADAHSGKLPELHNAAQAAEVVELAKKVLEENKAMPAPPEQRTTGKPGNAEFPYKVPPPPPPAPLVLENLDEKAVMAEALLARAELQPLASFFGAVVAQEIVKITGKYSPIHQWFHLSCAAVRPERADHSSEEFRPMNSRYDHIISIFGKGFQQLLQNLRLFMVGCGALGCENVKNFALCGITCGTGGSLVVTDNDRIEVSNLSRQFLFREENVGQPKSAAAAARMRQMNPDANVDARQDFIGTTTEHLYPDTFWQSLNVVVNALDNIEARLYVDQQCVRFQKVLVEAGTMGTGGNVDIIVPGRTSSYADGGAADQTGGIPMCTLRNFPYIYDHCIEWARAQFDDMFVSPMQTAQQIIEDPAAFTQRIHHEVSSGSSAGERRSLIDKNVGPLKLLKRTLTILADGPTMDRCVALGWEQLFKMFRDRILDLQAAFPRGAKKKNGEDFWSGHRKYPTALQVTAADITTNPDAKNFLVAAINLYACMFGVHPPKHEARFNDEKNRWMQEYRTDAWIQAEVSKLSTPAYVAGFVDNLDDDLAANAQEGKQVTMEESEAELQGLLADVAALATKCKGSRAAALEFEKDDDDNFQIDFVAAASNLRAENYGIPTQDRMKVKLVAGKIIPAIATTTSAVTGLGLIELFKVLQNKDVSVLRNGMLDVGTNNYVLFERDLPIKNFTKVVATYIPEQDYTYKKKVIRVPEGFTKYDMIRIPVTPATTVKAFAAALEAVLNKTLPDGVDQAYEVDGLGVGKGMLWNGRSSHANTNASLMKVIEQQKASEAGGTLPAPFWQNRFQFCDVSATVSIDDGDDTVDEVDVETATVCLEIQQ

[3] = biological target: AMP-activated protein kinase, AMPK (Homo sapiens) (UniProt P54646+O43741+P54619+Q9UGJ0+Q9Y478+Q13131+Q9UGI9); assay: AMP-dependent Kinase enzyme assay. An in vitro enzyme assay that detects ADP turnover that is directly proportional to AMPK activity. This uses naive AMPK that is activated during the assay with MK-8722; assay type: functional; conditions: 30 µM
[4] = biological target: Sialic acid-binding Ig-like lectin 9 (Homo sapiens) (UniProt Q9Y336); assay: Hs-Siglec9 ALPHAscreen SOP 20170721; conditions: 10 µM
Sialic acid-binding Ig-like lectin 9 (Homo sapiens), sequence (Q9Y336 whole entry): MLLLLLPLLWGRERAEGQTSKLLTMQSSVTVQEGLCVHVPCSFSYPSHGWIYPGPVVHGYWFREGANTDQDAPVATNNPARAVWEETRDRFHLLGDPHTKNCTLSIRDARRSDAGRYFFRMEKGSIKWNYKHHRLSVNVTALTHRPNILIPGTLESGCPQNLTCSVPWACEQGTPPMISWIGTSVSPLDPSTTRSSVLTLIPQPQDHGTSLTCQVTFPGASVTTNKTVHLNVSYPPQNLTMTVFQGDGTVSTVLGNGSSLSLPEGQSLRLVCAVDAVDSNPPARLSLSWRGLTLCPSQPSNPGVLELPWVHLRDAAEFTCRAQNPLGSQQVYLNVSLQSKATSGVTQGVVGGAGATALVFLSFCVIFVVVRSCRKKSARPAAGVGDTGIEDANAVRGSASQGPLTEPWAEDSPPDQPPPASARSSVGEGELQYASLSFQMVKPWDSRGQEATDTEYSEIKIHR

Trypanosoma cruzi = assay: Trypanosoma cruzi phosphomannomutase and mannose-1-phosphate guanylyltransferase assay; assay type: functional; conditions: 10 µM
[5] = biological target: T2, Arginase-2, mitochondrial (Homo sapiens) (UniProt P78540); assay: in vitro enzyme assay to detect the production of urea directly proportional to the activity of Arginase II; assay type: functional; conditions: 33.3 µM; further: in the data most compounds retested in dose-response had high values
T2 sequence (whole entry): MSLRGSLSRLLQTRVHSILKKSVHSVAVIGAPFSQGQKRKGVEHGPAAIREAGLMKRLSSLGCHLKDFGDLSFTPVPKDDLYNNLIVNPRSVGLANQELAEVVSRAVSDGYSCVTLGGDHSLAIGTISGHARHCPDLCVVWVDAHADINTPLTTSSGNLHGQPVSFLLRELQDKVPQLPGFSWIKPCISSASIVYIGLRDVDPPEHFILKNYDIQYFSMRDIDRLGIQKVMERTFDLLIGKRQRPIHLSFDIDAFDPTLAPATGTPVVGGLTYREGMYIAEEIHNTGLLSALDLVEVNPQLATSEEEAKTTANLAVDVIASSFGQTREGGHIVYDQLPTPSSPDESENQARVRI

[6] = biological target: T3, Proteasome subunit beta (Trypanosoma cruzi) (UniProt O96673); assay: Trypanosoma cruzi proteasome chymotrypsin-like activity (TcProtChymo) assay.; further: in the data most compounds retested in dose-response had high values; assay type: functional; conditions: 9.37 µM
T3 sequence (whole entry): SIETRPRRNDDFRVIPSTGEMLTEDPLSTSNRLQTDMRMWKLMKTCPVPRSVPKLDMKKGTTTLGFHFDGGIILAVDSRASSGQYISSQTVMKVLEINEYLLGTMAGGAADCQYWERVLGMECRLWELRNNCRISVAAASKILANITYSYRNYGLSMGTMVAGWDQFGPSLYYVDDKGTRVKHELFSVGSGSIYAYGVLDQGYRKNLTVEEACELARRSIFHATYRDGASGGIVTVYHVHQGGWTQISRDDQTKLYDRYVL

Homo sapiens = organism: Homo sapiens; assay: To identify inhibition of the IFN signalling (Jak-Stat) pathway via expression of an eGFP reporter gene under the control of an IFN-stimulated response element (ISRE) containing MxA promoter.; assay type: functional; conditions: 30 µM
[7] = biological target: T4, Tyrosyl-tRNA synthetase, putative (Trypanosoma cruzi (strain CL Brener)) (UniProt Q4DSP6); assay: Trypanosoma cruzi tyrosyl tRNA synthetase (TcYRS) _High Tyrosine SOP; assay type: functional; conditions: 30 µM; further: in the data most compounds retested in dose-response had high values
T4 sequence (whole entry): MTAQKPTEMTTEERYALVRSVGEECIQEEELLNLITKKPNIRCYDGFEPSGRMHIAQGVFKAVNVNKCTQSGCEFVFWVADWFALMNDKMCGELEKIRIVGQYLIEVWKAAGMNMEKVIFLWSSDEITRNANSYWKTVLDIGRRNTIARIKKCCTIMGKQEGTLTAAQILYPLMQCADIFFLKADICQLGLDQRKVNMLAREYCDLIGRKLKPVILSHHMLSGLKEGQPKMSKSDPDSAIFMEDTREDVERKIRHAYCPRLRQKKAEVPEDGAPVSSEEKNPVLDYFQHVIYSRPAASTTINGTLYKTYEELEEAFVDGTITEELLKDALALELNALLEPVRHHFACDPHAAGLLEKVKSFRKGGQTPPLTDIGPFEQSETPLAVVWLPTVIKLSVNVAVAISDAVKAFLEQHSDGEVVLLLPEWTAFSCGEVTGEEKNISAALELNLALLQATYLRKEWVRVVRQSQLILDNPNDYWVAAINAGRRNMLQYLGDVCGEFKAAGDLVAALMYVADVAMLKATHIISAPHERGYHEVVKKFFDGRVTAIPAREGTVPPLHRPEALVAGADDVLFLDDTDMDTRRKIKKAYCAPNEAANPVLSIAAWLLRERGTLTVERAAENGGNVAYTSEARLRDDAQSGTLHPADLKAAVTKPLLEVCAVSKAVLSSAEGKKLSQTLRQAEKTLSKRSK

[8] = biological target: T4, Tyrosyl-tRNA synthetase, putative (Trypanosoma cruzi (strain CL Brener)); assay: Trypanosoma cruzi tyrosyl tRNA synthetase (TcYRS) SOP; assay type: functional; conditions: 30 µM
[9] = biological target: Chromo domain-containing protein 1 (Saccharomyces cerevisiae (strain ATCC 204508 / S288c) (Baker's yeast)) (UniProt P32657); assay: ScCHD-1 Enzyme Inhibition Assay; assay type: functional; conditions: 30 µM; further: in the data most compounds retested in dose-response had high values
Chromo domain-containing protein 1 (Saccharomyces cerevisiae (strain ATCC 204508 / S288c) (Baker's yeast)), sequence (P32657 whole entry, the tested form may be a part): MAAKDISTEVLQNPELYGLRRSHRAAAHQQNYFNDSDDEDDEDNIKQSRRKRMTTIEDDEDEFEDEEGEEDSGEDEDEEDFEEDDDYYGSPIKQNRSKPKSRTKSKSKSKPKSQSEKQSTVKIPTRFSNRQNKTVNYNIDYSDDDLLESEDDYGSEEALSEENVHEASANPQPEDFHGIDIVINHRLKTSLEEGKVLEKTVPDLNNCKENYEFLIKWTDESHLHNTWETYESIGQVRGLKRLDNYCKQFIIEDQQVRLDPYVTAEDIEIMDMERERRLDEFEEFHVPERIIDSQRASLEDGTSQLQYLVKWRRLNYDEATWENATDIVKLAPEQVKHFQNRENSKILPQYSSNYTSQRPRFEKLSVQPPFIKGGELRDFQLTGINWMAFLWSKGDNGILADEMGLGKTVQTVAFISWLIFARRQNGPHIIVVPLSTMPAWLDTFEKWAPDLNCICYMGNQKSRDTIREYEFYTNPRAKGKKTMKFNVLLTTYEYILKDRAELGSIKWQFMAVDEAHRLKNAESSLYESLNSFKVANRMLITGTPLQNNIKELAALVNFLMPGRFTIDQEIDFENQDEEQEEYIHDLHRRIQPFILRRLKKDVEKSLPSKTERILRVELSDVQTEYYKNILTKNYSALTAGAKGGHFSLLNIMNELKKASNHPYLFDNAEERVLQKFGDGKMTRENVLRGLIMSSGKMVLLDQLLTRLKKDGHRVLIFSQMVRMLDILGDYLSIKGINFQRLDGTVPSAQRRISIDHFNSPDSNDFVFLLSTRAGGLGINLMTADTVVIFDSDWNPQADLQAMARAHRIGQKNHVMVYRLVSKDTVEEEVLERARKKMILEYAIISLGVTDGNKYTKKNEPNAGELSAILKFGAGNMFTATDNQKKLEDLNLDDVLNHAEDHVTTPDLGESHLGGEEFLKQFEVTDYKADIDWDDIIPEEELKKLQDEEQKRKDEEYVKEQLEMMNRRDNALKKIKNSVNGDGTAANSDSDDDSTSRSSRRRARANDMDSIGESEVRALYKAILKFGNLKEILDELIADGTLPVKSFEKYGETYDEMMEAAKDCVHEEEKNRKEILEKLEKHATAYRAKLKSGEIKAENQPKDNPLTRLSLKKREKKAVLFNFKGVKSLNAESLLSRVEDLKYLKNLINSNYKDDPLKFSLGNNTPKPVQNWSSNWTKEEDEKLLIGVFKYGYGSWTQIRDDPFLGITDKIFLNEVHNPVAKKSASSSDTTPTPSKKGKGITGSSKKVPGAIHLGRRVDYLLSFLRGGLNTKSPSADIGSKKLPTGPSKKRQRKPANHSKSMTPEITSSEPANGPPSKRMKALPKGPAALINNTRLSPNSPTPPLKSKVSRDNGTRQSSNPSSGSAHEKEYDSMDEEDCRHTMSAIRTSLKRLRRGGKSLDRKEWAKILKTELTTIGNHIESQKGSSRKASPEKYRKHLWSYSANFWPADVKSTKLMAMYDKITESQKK

Compound | Percent Effect [1] [%] | Percent Effect [2] [%] | Percent Effect [3] [%] | Percent Effect [4] [%] | Percent Effect (Trypanosoma cruzi) [%] | Percent Effect [5] [%] | Percent Effect [6] [%] | Percent Effect (Homo sapiens) [%] | Percent Effect [7] [%] | Percent Effect [8] [%] | Percent Effect [9] [%]
Cc1cc(C)c(CNC(=O)N(C)Cc2sccc2C)c(=O)[nH]1 | -4.14 | 18.4 | -5.42 | -3.09 | -3.46 | -2.88 | 2.62 | 9.33 | 4.43 | 11.1 | -4.59
CCc1nc(CN2CCCN(C(=O)C(C)n3ccnc3)CC2)cs1 (stereo not given) | -2.92 | 5.2 | 3.99 | 3.63 | 3.75 | -5.69 | 21.1 | -7.97 | 5.83 | 9.76 | -4.4
CC(NC(=O)NCCCn1cccn1)c1ccc2c(c1)NC(=O)CO2 (stereo not given) | -6.96 | 25.3 | -6.75 | -5.5 | 10.1 | -3.42 | 10.2 | 15.4 | 8.37 | 29.1 | -10.1
O=C(CCc1cc2n(n1)CCCN(Cc1ccccc1F)C2)NC1CC1 | -3.75 | 1.39 | 1.32 | 0.0735 | 6.71 | -2.21 | 10.2 | -26.8 | 2.1 | 5.13 | -4.12
Cc1ccc(N2CCC3(CC2)CC(OCC(=O)N(C)C)CO3)nn1 (stereo not given) | -2.67 | 5.41 | 1.03 | -1.72 | -0.684 | 2.23 | 14.9 | -14.6 | 2.16 | 12.8 | 2.16
CN1CCCc2cc(NC(=O)N3CCOC(C(N)=O)C3)ccc21 (stereo not given) | 4.12 | 21.9 | 34.2 | 5.33 | 5.75 | -1.2 | 10.5 | 14.3 | 8.33 | 21 | -3.37
Cc1occc1C(=O)N1CCC[C@]2(C[C@@H](OCc3ccncc3)CO2)C1 | 0.103 | 10.7 | 1.3 | 1.1 | -1.16 | -23.5 | 16.4 | -0.395 | 7.29 | 22.5 | -5.63
CC(CN1CCOCC1)NC(=O)N(C)Cc1ccc(Cl)s1 (stereo not given) | 0.481 | 10.5 | 2.51 | -1.81 | -6.91 | 0 | 13.3 | 3.75 | 6.38 | 13 | -2.62
CC(C)Oc1ccc(CNC(=O)CC(F)(F)F)cc1F | -5.61 | 10.5 | -1.12 | 6.95 | -2.52 | 1.08 | 1.78 | -11.2 | 4.43 | 11.1 | -4.45
CN1CCC(c2nnc(CN3CCC(O)CC3)n2C)CC1 | -3.38 | 8.22 | 6.23 | -1.15 | -1.76 | 1.82 | 8.87 | 1 | 4.3 | 15 | -4.74
NCCn1nc(C2CCN(C(=O)CC3CCCCC3)C2)c2nccnc21 (stereo not given) | -2.44 | -10.7 | 3.88 | 8.44 | 1.57 | -3.5 | -10.5 | 11.9 | -8.51 | 8.97 | -1.74
CCOCC(O)CN1CCN(C(=O)c2cccc(F)c2)CC1 (stereo not given) | -1.53 | 2.7 | -2.77 | -2.18 | 7.92 | -2.86 | 5.17 | 13.8 | 0.529 | -9.76 | -2.68
CN(C)C(=O)CN1CCC2(CCN(Cc3nccs3)CC2)C1=O | -0.585 | 10.7 | 0.545 | -5.07 | -9.46 | -60.4 | 12.5 | 13.1 | -12.5 | 5 | -7.73
COc1ccc(CN2C[C@H]3CC[C@](O)(c4ccc(C)cn4)[C@H]3C2)c(F)c1 | -5 | 6.76 | 15.2 | 2.69 | -2.77 | -1.16 | -1.56 | 13.7 | 5.38 | 6.49 | -8.01
Cc1nc(COc2cccc(C#N)c2)no1 | -1.52 | 21.1 | -5.19 | 8.22 | 5.13 | -0.36 | 8.21 | -0.09 | 10.3 | 25.9 | -8.11
Cc1nc[nH]c1CN1C[C@@H]2CC[C@H](C1)N(C(=O)CCNS(C)(=O)=O)C2 | -4.5 | -1.39 | -15.6 | 26.7 | 4.57 | 17.7 | 3.33 | -7.69 | 5.26 | 7.69 | -4.5
CCCN(CC1COc2ccccc2O1)C(=O)CCn1cncn1 (stereo not given) | -3.98 | 13.2 | -1.36 | -1.88 | -1.5 | -0.383 | 8.52 | 0.478 | 7.35 | 17.1 | -2.23
CCN(CC)CCNC(=O)c1nn(CC)cc1Cl | 0.115 | 20 | -10.1 | -7.51 | 2.55 | -10.7 | 9.43 | 29.3 | 5.29 | 10.3 | -9.1
O=C(Cc1ccc(-n2cccn2)cc1)N1CCCC(n2cccn2)C1 (stereo not given) | -9.35 | 10.4 | -6.09 | -18.3 | 11.5 | -1.9 | 13.8 | -3.32 | 6.67 | 11.8 | -20
Cc1cc(C(F)(F)F)nn1C(C)C(=O)Nc1ccncc1 (stereo not given) | -1.07 | 25.3 | -4.73 | -5.25 | -0.982 | -12.2 | 8.87 | 13.8 | 2.12 | 12.8 | -9.26
